Laboratory results as given in paper PMC7862700, “An all-to-all approach to the identification of sequence-specific readers for epigenetic DNA modifications on cytosine”.

Assays:
Test in all cases: DAPPL (digital affinity profiling via proximity ligation, sequencing); 10 mM Tris-HCl pH 7.5, 50 mM NaCl, 1 mM DTT, 4% glycerol, room temperature, 30 min; GST-TFs on glutathione beads, 16-mer random dsDNA library, 0.1% formaldehyde crosslink after washing; high values mean tight binding
FLI1 = target: T1, FLI1 (Homo sapiens, UniProt Q01543 1-452); conditions: protein: recombinant; tags: N-terminal GST; dsDNA, one strand shown
T1 sequence: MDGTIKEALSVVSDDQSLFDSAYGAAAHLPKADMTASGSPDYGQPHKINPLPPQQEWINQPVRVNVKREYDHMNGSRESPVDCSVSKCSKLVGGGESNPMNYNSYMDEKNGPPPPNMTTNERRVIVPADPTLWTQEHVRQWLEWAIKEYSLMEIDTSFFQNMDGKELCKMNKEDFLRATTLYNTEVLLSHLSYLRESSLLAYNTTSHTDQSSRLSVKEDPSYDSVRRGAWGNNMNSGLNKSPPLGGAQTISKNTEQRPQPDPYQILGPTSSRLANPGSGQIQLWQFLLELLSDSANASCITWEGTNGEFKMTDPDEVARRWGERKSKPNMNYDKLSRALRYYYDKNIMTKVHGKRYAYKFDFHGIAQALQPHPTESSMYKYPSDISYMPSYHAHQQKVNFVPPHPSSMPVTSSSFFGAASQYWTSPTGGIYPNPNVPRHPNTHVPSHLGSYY
In short: (§1)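 A tag-only sample was pooled with DNA-barcoded human transcription factors that had been expressed in yeast as GST fusions and captured on glutathione beads. The pools were incubated for 30 min at room temperature with 200 nmole of a random double-stranded 16-mer DNA library in Tris/NaCl/DTT/glycerol buffer, then washed, crosslinked with 0.1% formaldehyde, proximity-ligated (BsaI/T4 ligase, 1 h, 37 °C), PCR-amplified and sequenced on an Illumina NextSeq500. Binding signal is each hexamer's read frequency for a factor divided by its frequency for the tag-only sample.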

ELK1 = target: T2, ELK1 (Homo sapiens, UniProt P19419 1-428); conditions: protein: recombinant; tags: N-terminal GST; dsDNA, one strand shown
T2 sequence: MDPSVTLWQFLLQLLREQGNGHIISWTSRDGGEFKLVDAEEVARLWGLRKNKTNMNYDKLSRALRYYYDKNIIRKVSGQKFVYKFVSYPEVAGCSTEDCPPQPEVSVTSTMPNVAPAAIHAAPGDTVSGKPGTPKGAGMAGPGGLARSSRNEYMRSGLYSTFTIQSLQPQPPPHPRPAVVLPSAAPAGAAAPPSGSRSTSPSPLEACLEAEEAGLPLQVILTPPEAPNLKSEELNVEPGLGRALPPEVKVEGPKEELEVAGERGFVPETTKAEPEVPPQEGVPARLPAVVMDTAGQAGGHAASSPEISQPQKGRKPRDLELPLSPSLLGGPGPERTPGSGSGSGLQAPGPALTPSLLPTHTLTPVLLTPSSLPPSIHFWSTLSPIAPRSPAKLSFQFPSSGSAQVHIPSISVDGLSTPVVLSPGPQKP
In short: as §1

GABPA = target: T3, GABPA (Homo sapiens, UniProt Q06546 1-454); conditions: protein: recombinant; tags: N-terminal GST; dsDNA, one strand shown
T3 sequence: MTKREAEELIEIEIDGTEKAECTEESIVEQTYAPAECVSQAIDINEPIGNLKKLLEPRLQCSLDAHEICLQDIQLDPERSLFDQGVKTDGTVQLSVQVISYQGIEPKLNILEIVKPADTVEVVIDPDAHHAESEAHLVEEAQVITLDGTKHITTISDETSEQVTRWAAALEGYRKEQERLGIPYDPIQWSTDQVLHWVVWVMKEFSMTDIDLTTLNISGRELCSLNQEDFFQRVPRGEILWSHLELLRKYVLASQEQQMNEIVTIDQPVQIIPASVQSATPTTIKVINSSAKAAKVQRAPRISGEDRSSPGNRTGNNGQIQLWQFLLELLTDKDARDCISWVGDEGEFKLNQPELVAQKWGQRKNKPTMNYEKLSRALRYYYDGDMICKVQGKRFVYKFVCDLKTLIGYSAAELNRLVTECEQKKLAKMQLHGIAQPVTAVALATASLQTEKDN
In short: as §1

ERG = target: T4, ERG (Homo sapiens, UniProt P11308 1-479); conditions: protein: recombinant; tags: N-terminal GST; dsDNA, one strand shown
T4 sequence: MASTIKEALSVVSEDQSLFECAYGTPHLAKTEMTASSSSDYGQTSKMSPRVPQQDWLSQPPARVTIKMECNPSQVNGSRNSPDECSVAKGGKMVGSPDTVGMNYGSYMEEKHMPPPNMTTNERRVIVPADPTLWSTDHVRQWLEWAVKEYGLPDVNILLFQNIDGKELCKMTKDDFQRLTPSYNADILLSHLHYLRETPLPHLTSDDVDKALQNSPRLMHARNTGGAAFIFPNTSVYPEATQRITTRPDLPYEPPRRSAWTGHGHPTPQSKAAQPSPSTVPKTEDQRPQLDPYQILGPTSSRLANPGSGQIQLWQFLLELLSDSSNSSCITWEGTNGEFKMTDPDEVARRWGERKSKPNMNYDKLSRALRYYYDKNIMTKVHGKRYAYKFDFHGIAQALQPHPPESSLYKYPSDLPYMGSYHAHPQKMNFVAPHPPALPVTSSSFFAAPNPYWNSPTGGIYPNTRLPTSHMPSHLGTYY
In short: as §1

ELF1 = ELF1 (Homo sapiens, UniProt P32519 1-619); conditions: protein: recombinant; tags: N-terminal GST; dsDNA, one strand shown
Sequence of ELF1 (P32519 whole entry): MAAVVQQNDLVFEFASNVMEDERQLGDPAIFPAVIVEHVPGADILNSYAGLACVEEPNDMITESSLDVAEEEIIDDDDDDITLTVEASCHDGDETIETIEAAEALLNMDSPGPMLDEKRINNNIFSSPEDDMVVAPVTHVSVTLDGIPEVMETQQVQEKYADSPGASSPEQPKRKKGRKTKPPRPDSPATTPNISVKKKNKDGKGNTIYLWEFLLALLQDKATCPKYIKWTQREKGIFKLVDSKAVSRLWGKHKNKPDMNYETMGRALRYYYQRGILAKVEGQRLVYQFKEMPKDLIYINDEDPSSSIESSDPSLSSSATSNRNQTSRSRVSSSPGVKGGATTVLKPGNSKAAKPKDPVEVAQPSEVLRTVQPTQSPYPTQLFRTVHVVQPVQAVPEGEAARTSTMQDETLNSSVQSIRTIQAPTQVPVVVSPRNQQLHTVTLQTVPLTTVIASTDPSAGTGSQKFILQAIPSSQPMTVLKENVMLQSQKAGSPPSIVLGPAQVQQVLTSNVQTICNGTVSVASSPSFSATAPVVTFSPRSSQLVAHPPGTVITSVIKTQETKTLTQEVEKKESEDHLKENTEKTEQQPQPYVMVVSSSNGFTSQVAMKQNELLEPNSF
In short: as §1

EHF = target: T5, EHF (Homo sapiens, UniProt Q9NZC4 1-300); conditions: protein: recombinant; tags: N-terminal GST; dsDNA, one strand shown
T5 sequence: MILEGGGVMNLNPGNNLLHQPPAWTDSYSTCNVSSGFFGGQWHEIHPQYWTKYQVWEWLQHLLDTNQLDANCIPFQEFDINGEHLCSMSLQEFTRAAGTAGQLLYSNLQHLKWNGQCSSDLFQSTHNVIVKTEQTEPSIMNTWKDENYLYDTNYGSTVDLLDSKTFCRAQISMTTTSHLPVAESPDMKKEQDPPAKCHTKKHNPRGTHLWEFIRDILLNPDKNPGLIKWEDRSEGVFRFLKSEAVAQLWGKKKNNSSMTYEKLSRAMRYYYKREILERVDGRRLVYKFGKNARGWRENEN
In short: as §1

SPI1 = SPI1 (Homo sapiens, UniProt P17947 1-270); conditions: protein: recombinant; tags: N-terminal GST; dsDNA, one strand shown
In short: as §1

SPIB = SPIB (Homo sapiens, UniProt Q01892 1-262); conditions: protein: recombinant; tags: N-terminal GST; dsDNA, one strand shown
Sequence of SPIB (Q01892 whole entry): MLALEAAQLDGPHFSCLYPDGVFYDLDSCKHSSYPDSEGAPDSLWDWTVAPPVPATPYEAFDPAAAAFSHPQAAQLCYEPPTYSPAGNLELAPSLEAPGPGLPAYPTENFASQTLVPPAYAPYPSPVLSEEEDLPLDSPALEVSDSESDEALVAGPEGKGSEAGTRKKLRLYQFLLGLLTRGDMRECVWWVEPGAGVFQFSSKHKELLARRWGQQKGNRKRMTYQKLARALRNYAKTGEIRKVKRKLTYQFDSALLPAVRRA
In short: as §1

ELK3 = target: T6, ELK3 (Homo sapiens, UniProt P41970 1-407); conditions: protein: recombinant; tags: N-terminal GST; dsDNA, one strand shown
T6 sequence: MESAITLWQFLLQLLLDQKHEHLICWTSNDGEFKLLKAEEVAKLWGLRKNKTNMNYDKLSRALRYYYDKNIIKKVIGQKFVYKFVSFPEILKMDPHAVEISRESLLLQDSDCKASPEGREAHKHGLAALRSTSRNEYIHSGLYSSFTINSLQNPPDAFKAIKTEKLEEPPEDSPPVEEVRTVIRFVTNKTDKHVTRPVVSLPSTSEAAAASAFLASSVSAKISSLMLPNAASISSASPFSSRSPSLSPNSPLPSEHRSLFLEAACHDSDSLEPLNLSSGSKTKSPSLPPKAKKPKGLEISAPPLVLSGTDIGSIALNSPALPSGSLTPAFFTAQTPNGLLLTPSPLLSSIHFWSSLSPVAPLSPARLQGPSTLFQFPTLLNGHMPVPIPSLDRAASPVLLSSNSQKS
In short: as §1

FEV = target: T7, FEV (Homo sapiens, UniProt Q99581 1-238); conditions: protein: recombinant; tags: N-terminal GST; dsDNA, one strand shown
T7 sequence: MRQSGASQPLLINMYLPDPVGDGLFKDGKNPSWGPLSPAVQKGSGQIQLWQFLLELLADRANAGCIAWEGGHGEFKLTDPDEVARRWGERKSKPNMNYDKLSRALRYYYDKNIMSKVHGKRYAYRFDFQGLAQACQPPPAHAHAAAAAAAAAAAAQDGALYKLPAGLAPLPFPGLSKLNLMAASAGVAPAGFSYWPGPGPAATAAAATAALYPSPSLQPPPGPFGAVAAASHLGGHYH
In short: as §1

ETV5 = ETV5 (Homo sapiens, UniProt P41161 1-510); conditions: protein: recombinant; tags: N-terminal GST; dsDNA, one strand shown
Sequence of ETV5 (P41161 whole entry): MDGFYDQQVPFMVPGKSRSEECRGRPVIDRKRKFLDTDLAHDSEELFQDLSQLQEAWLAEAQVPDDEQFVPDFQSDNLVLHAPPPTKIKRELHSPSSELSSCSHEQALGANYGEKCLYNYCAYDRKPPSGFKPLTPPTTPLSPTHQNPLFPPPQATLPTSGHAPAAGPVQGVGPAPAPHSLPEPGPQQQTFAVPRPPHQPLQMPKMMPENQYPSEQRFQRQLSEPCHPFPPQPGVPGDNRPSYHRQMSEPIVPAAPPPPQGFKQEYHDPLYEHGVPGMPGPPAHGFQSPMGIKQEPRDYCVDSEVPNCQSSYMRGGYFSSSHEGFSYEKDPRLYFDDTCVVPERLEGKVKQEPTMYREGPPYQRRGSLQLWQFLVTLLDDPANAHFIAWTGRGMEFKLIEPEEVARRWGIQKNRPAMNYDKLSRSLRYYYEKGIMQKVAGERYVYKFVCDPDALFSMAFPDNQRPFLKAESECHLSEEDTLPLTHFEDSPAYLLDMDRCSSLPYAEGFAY
In short: as §1

HSF1 = HSF1 (Homo sapiens, UniProt Q00613 1-529); conditions: protein: recombinant; tags: N-terminal GST; chain copies: 3; dsDNA, one strand shown
Sequence of HSF1 (Q00613 whole entry): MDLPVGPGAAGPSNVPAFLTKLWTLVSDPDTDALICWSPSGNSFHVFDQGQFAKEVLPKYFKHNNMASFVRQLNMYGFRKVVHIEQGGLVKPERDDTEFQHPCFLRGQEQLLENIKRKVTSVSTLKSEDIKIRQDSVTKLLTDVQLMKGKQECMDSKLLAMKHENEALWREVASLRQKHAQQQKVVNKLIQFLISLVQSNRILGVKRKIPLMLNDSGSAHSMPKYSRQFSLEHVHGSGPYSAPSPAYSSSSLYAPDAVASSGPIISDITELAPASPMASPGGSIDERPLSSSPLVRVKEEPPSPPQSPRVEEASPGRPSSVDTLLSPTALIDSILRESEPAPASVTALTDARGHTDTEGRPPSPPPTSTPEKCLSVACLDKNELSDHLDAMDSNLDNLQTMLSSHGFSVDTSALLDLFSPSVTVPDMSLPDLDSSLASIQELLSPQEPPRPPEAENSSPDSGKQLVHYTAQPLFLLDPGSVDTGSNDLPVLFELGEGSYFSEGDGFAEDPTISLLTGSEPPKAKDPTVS
In short: as §1

SPIC = target: T8, SPIC (Homo sapiens, UniProt Q8N5J4 1-248); conditions: protein: recombinant; tags: N-terminal GST; dsDNA, one strand shown
T8 sequence: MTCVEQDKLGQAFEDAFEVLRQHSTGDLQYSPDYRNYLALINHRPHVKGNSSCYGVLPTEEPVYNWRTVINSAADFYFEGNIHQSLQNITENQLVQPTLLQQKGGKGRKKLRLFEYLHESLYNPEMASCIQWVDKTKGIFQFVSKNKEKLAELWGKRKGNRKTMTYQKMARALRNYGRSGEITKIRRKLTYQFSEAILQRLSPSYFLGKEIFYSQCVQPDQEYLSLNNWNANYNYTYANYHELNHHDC
In short: as §1

ELF4 = ELF4 (Homo sapiens, UniProt Q99607 1-663); conditions: protein: recombinant; tags: N-terminal GST; dsDNA, one strand shown
Sequence of ELF4 (Q99607 whole entry): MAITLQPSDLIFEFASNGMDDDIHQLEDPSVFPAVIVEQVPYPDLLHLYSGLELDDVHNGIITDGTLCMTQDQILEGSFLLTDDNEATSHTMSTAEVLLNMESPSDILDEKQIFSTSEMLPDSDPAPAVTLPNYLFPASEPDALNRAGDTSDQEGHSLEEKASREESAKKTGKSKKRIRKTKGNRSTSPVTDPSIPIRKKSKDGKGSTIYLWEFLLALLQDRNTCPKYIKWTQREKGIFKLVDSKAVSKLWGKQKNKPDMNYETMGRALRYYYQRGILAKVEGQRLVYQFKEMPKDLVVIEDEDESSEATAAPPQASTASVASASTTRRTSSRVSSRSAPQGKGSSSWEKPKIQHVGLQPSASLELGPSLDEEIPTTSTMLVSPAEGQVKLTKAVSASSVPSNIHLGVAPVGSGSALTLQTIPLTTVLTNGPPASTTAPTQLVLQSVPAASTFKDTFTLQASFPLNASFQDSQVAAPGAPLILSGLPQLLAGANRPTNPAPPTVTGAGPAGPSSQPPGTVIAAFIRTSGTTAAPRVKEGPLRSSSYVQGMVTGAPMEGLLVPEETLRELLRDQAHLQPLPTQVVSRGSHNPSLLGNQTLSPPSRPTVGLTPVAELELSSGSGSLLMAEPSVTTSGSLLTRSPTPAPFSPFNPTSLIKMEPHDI
In short: as §1

ELK4 = target: T9, ELK4 (Homo sapiens, UniProt P28324-2 1-405); conditions: protein: recombinant; tags: N-terminal GST; dsDNA, one strand shown
T9 sequence: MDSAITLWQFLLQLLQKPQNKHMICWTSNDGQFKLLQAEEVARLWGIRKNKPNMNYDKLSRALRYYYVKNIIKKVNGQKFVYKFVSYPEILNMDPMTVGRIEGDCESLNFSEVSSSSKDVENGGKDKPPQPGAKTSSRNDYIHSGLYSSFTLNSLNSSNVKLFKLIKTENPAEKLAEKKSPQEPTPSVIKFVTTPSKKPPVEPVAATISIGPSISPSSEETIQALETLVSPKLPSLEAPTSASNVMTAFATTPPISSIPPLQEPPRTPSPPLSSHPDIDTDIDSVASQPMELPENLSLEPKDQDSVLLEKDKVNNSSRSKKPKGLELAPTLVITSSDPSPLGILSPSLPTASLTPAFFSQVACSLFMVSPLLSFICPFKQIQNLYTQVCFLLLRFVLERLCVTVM
In short: as §1

ETV2 = target: T10, ETV2 (Homo sapiens, UniProt O00321 1-342); conditions: protein: recombinant; tags: N-terminal GST; dsDNA, one strand shown
T10 sequence: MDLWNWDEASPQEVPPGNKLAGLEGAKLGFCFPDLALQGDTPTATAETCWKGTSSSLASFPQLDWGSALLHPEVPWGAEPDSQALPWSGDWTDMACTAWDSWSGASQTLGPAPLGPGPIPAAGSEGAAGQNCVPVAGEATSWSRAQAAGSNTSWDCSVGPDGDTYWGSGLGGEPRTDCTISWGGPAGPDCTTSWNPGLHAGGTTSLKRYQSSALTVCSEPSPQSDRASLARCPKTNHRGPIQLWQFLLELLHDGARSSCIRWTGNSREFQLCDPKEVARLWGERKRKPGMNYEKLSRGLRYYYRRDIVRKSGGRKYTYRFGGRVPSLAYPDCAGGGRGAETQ
In short: as §1

ELF3 = target: T11, ELF3 (Homo sapiens, UniProt P78545 1-371); conditions: protein: recombinant; tags: N-terminal GST; dsDNA, one strand shown
T11 sequence: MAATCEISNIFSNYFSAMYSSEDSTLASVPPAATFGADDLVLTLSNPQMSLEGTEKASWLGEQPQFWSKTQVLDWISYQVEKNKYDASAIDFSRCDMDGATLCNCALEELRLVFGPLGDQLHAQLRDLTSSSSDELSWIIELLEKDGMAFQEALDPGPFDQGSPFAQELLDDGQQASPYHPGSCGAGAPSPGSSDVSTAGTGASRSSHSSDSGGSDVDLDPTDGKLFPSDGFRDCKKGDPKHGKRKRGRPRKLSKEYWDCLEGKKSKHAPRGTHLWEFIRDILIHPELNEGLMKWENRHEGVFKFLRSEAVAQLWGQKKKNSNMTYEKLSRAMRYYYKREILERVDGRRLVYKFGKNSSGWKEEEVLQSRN
In short: as §1

ETV1 = ETV1 (Homo sapiens, UniProt P50549 1-477); conditions: protein: recombinant; tags: N-terminal GST; dsDNA, one strand shown
Sequence of ETV1 (P50549 whole entry): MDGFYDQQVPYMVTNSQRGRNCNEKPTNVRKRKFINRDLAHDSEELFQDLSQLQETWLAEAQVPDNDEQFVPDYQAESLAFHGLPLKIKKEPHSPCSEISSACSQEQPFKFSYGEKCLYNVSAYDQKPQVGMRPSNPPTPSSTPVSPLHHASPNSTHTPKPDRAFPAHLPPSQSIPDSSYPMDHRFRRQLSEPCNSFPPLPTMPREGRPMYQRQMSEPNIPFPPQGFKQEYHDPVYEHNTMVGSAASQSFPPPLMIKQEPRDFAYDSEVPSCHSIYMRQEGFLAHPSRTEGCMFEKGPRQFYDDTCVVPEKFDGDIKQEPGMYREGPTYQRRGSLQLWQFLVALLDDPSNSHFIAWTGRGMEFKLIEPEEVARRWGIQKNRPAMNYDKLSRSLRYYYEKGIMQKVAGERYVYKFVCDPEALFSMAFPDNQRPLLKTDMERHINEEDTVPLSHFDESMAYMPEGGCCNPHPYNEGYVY
In short: as §1

CCGACA
binding signal (FLI1): 1.2 fold enrichment (6-mer frequency, TF over GST control) | binding signal (ELK1): 1.18 fold enrichment (6-mer frequency, TF over GST control) | binding signal (GABPA): 1.11 fold enrichment (6-mer frequency, TF over GST control) | binding signal (ERG): 1.29 fold enrichment (6-mer frequency, TF over GST control) | binding signal (ELF1): 1.27 fold enrichment (6-mer frequency, TF over GST control) | binding signal (EHF): 1.21 fold enrichment (6-mer frequency, TF over GST control) | binding signal (SPI1): 1.24 fold enrichment (6-mer frequency, TF over GST control) | binding signal (SPIB): 1.25 fold enrichment (6-mer frequency, TF over GST control) | binding signal (ELK3): 1.16 fold enrichment (6-mer frequency, TF over GST control) | binding signal (FEV): 1.31 fold enrichment (6-mer frequency, TF over GST control) | binding signal (ETV5): 1.24 fold enrichment (6-mer frequency, TF over GST control) | binding signal (HSF1): 1.03 fold enrichment (6-mer frequency, TF over GST control) | binding signal (SPIC): 1.34 fold enrichment (6-mer frequency, TF over GST control) | binding signal (ELF4): 1.13 fold enrichment (6-mer frequency, TF over GST control) | binding signal (ELK4): 1.14 fold enrichment (6-mer frequency, TF over GST control) | binding signal (ETV2): 1.32 fold enrichment (6-mer frequency, TF over GST control) | binding signal (ELF3): 1.18 fold enrichment (6-mer frequency, TF over GST control) | binding signal (ETV1): 1.28 fold enrichment (6-mer frequency, TF over GST control)
